Inconclusive results are not listed. Calls of active or inactive are those of the source. The calls were made as follows: active = hit-call score of the fitted dose curve at least 0.9, where 1 is the maximum; inconclusive = response in the unintended direction; inactive = score below 0.9.
Assay: CCTE_Mundy_HCI_hN2_NOG_NeuriteCount: CCTE's Neurite Outgrowth Assay in human hN2 cells for Neurite Count, Mundy Lab (AID 2284219)
Protocol: CCTE_Mundy_HCI_hN2_NOG is a multiplexed, cell-based-readout assay that uses immature neurons derived from hNP1 neuroprogenitor cells with measurements taken at 50.33 hours after chemical dosing in a microplate: 96-well plate.CCTE_Mundy_HCI_hN2_NOG_NeuriteCount is one of four components of the CCTE_Mundy_HCI_hN2_NOG assay. It measures neurite outgrowth related to number of neurites using High Content Imaging of fluorescently labelled markers.[…] Using a type of morphology reporter, loss -of-signal activity can be used to understand developmental effects.
Exposure starts 2 hours post-plating by adding 10 ul of the working solution to 90 ul of media in the wells for a 1/10 dilution. Forty-eight hours after chemical treatment cells are fixed by direct addition of 100 ul of warm (37C) Dulbecco's phosphate buffered saline (DPBS) fixative solution containing 8% paraformaldehyde, 8% sucrose, and 0.1% of 3 mg/ml Hoechst 33342 into each well. Primary antibodies are prepared by dilution in Immunocytochemical Staining Buffer (ISB), 10X Dulbecco's PBS, 0.1% Saponin, 5% Bovine Serum Albumin, 0.5% NaN3 (Sodium Azide) and betaIII-tubulin (rabbit anti-betaIII-tubulin, 1:800) followed by Alexa Fluor-488 secondary (1:500) to label neuronal cell bodies and neurites. A Cellomics ArrayScan VTi HCS Reader is used for automated image acquisition and analysis of neurite outgrowth.

| Structure (SMILES) | AC50 | outcome |
| --- | --- | --- |
| [CH3][Hg][Cl] | 0.118 µM (active) | – |
| O.O.O.O.O.[Cd+2].[Cd+2].[Cl-].[Cl-].[Cl-].[Cl-] | 30 µM (active) | – |
| C[n+]1ccc(-c2cc[n+](C)cc2)cc1 | – | inactive |
| CN1C(=O)CN=C(c2ccccc2)c2cc(Cl)ccc21 | – | inactive |
| [CH3][Sn]([CH3])[CH3] | – | inactive |
| CN[C@]1(c2ccccc2Cl)CCCCC1=O | – | inactive |
| CC(=O)[O-].CC(=O)[O-].O.O.O.[Pb+2] | 2.19 µM (active) | – |
| CCC[CH2][Sn]([CH2]CCC)([CH2]CCC)[O][Sn]([CH2]CCC)([CH2]CCC)[CH2]CCC | 0.0478 µM (active) | – |
| O=C(O)CNCP(=O)(O)O | – | inactive |
| C=CCN1CC[C@]23c4c5ccc(O)c4O[C@H]2C(=O)CC[C@@]3(O)[C@H]1C5 | – | inactive |
| O=[As]O | 6.15 µM (active) | – |
| Brc1ccc(Oc2ccc(Br)cc2Br)c(Br)c1 | 8.93 µM (active) | – |

From PubChem BioAssay (EPA / NIEHS)
